Experimental data: PubChem BioAssay (NCI)
The panel holds about 83,000 compounds, 20% with a hit somewhere; the sample as a whole holds those more often.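 Compound tested at a single concentration for 48 hours in 96-well plates; a percent growth value below 10 was scored as active.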 Values without a mark were called inactive. Active and inactive are the calls of the source.

Test system: HOP-62 NSCLC
Assay: NCI-60 one-dose screen, 48 h (100 = growth as untreated, 0 = no growth, -100 = all killed)
Conditions: 10 µM unless noted

| SMILES | growth |
| --- | --- |
| CCOc1cc(/C=N\NC(=O)N/N=C/c2ccc(O)c(OCC)c2)ccc1O | 38.9% |
| Cc1ccc(C2=C/C(=C/c3ccc(Br)cc3)C(=O)N2CCc2ccc(S(N)(=O)=O)cc2)cc1 | 96.1% |
| Clc1ccc(N2CCN(CCCN3CCN(c4cccc(Cl)c4)CC3)CC2)cc1 | 67.7% |
| CC(C)OC(=O)Nc1cc(F)ccc1F | 101% |
| C[C@H]1[C@H](C)CC[C@]2(C(=O)N3CCN(C)CC3)CC[C@]3(C)C(=CC[C@@H]4[C@@]5(C)C/C(=C/c6ccco6)C(=O)C(C)(C)[C@@H]5CC[C@]43C)[C@H]12 | 35.8% [100 µM] |
| CC(C)C1=NOC(=O)C1=Cc1cn(-c2ccccc2)nc1-c1ccc(Br)cc1 | 91.3% |
| C=C(CN=[N+]=[N-])[C@@H]1CC[C@]2(C)[C@H](CC[C@@H]3[C@H]4[C@H]5OC(=O)[C@@]4(CCC5(C)C)CC[C@]32C)[C@@]1(C)CCC#N | 90.9% [100 µM] |
| Nn1c(Nc2ccc(S(=O)(=O)Nc3ncccn3)cc2)nnc(/C=C/c2c(O)ccc3ccccc23)c1=O | 81.8% |
| Nc1cc(NN=C(c2ccc(O)cc2)c2ccc(O)cc2)c([N+](=O)[O-])cc1[N+](=O)[O-] | -10.2% (active) |
| CSc1nc2c(c(=O)n1C)C1(C(=O)N(Cc3ccccc3)c3ccccc31)c1c(nc(SC)n(C)c1=O)N2 | 84% |
| NNC(=O)c1ccc(C(=O)NN)cc1 | 115% |
| COc1cc(Cl)cc(-c2nn(C(=O)NS(=O)(=O)c3ccccc3)cc2-c2ccncc2)c1 | 68.6% |
| CCN(CC)CC(C)Nc1ccc(C)c2sc3ccccc3c(=O)c12 (stereo not drawn) | 76.3% |
| COc1ccc2c3ccnc(C(F)(F)F)c3n(CCCCN)c2c1 | 40.1% |
| COc1ccc(C2CC(c3cc(OC)c(OC)c(OC)c3)=NN2C(C)=O)cc1OCC(=O)Nc1nc2ccc(C(F)(F)F)cc2s1 (stereo not drawn) | 57.1% |
| COC(=O)C(=Cc1ccccc1[N+](=O)[O-])C(=O)OC | 104% |
| C=CCCCCOc1ccccc1-c1cnc(OCCCCC=C)n1C | 77.2% |
| O=C(O)c1cccc(CN2CCN(c3cc4c(cc3F)c(=O)c(C(=O)O)cn4C3CC3)CC2)c1O | 105% |
| Cc1cc(C)c(O)c(CNCCCCCCNCc2cc(C)cc(C)c2O)c1 | 17.6% |

| SMILES | growth |
| --- | --- |
| Cc1cnc(N)nc1OCC(C)(C)CNC(=O)c1cccc(-c2ccc(S(=O)(=O)Nc3ccc4c(c3)N(C(=O)C3CC3)CCC4)cc2)c1 | 59.7% |
| CCOc1cc(NC(=O)c2ccccc2)c(OCC)cc1N | 102% |
| CCN(CC)c1ccc(/C=C/c2ccc3cc(C)ccc3[n+]2CC)cc1 | 4.01% (active) |
| O=C1COCCN1c1ccc(NCc2cn(Cc3ccccc3)c3ccccc23)cc1 | 90.7% |
| c1nc(N2CCOCC2)c2[nH]ccc2n1 | 114% |
| O=C(Nc1cccc2cccnc12)c1cc(C(=O)c2ccc(Cl)cc2)n2ccc(-c3ccncc3)cc12 | 88.3% |
| COc1cc2c(c(OC)c1)C1c3cc(OC)ccc3NC(=O)N1CC2 (stereo not drawn) | 67.6% |
| CC[C@]1(O)CC2CN(CCc3c([nH]c4ccccc34)[C@@](C(=O)OC)(c3cc4c(cc3OC)N(C=O)[C@H]3[C@@](O)(C(=O)OC)[C@H](OC(C)=O)[C@]5(CC)C=CCN6CC[C@]43[C@@H]65)C2)C1 (stereo partly drawn) | 16.9% |
| CC(C)C1=NOC(=O)C1=Cc1cn(-c2ccco2)nc1-c1ccccc1 | 79.1% |
| COC(=O)[C@H](CC(C)C)NC(=O)NC(=O)NC(=O)CI | 92.8% |
| O=C1NC(=O)C(Cc2ccc(OCc3ccc(-c4cc(F)c(F)c(F)c4)cc3)cc2)S1 (stereo not drawn) | 91.7% |
| NC(=O)CC1C=CCC1 (stereo not drawn) | 103% |
| CC(C)C1=NOC(=O)C1=Cc1cn(-c2ccccc2)nc1-c1ccccc1 | 99.8% |
| COc1ccc2c(c1)c(-c1noc(C(=O)c3cn(C)c4ncc(Br)cc34)n1)cn2C | 53.1% |
| C#C[C@]1(O)CC[C@H]2[C@@H]3CC=C4c5nc(Nc6ccccn6)sc5CC[C@]4(C)[C@H]3CC[C@@]21C | -10.4% (active) |
| O=C1CN(Cc2ccc(C(=O)NO)cc2)C(=O)[C@@H](Cc2ccccc2)N1 | 102% |
| COC(=O)[C@]1(C)CC[C@]2(C)CC[C@]3(C)C(=CC(=O)[C@@H]4[C@@]5(C)CCC(=O)NC(C)(C)[C@@H]5CC[C@]43C)[C@@H]2C1 | -70.8% [100 µM] (active) |
| O=C(CSc1nc2ccc([N+](=O)[O-])cc2[nH]1)Nc1cccc(Cl)c1 | 35% |
| CCn1cc(-c2ccnc(NCCNS(=O)(=O)c3cccc4ccccc34)c2)c(-c2cccc(O)c2)n1 | 113% |
